# Laboratory results published in PubChem BioAssay (NCATS).
# Results filed as inconclusive are left out. Unmarked numbers belong to inactive results. Calls follow the shape of the dose curve; as a rule, active = well fitted activation curve with a large enough effect; inconclusive = small, poorly fitted or top-dose-only effect; inactive = flat fitted curve, though single readings scatter.
# Experiment: Primary redox qHTS assay for identification of artifact compounds. (AID 1845223);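 also: 0% = DMSO and 100% = reference compound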
# Conditions: Amplex Red/HRP redox cycling with DTT, fluorescence; series mostly up to 53.8 µM; redox activity (% of DA3003): at the top concentration
# In short: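 Amplex Red (25 uM) and HRP (250 mU/mL) in HBSS, with compounds for 15 min, then 250 uM DTT for 30 min, room temperature, dark. Fluorescence 525/598 nm read; normalized to DMSO and 10 uM DA3003; Hill fit.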
row,Structure (SMILES),redox activity (% of DA3003)
1,CC1=CC(=O)CC(C)(CO[C@@H]2O[C@H](CO)[C@@H](O)[C@H](O)[C@H]2O)C1(O)/C=C/C(C)=C/C(=O)O (some centres undefined),-6.95% [at 25.6 µM]
2,CCCCS(=O)(=O)Nc1ncnc(OCCOc2ncc(Br)cn2)c1-c1ccc(Br)cc1,11.7%
3,CC(C)(C)NCc1cc(Nc2ccnc3cc(Cl)ccc23)c2c(c1O)CCCC2,-4.12% [at 0.461 µM]
4,CCCCN(CCCC)C(=O)CN1C[C@H](c2ccc3c(c2)OCO3)[C@@H](C(=O)O)[C@@H]1c1ccc(OC)cc1,11.7%
5,O=C(O)Cc1nn(Cc2nc3cc(C(F)(F)F)ccc3s2)c(=O)c2nccnc12,5.46%
6,CC(=O)NCCCCn1c2c(c3ccccc31)C(=O)NCC2,1.91%
7,COC1=CC(=O)O[C@@H](CCc2ccccc2)[C@@H]1O,-0.186%
8,OC[C@H]1O[C@@H](OC(CCCCc2ccc(O)cc2)CCc2ccc(O)cc2)[C@H](O[C@@H]2OC[C@](O)(CO)[C@H]2O)[C@@H](O)[C@@H]1O (some centres undefined),5.11% [at 25.6 µM]
9,CC1(C)CCC(C)(C)c2cc([C@@H](O)C(=O)Nc3ccc(C(=O)O)cc3F)ccc21,22%
10,CC[C@H](C)/C=C(C)/C=C/C(=O)Cc1cc(O)c(C)c(O)c1C=O,14.3%
11,CC1(C)CCCC2(C)C(CO)C3CCC2C31 (centres undefined),-11.2%
12,C=C1[C@H]2CC[C@]3(O)[C@@](CC[C@@H]4[C@](C)(C(=O)O)CCC[C@]43C)(C2)[C@H]1OC(=O)/C(C)=C\C,3.94% [at 25.6 µM]
13,CC(C)=CCC[C@](C)(O[C@@H]1O[C@H](CO[C@@H]2OC[C@@H](O)[C@H](O)[C@H]2O)[C@@H](O)[C@H](O)[C@H]1O)[C@H]1CC[C@]2(C)[C@@H]1[C@H](O)C[C@@H]1[C@@]3(C)CC[C@H](O[C@@H]4O[C@H](CO)[C@@H](O)[C@H](O)[C@H]4O[C@@H]4O[C@H](CO)[C@@H](O)[C@H](O)[C@H]4O)C(C)(C)[C@@H]3CC[C@]12C,4.56% [at 25.6 µM]
14,CN(C)c1cccc(-c2c3c(=O)n(-c4ccccc4Cl)[nH]c3cc(=O)n2C)c1,-4.71%
15,COC1=CC(=O)O[C@@H](/C=C/c2ccccc2)[C@@H]1O,-10.7%
16,C[C@@H]1CC[C@]2(C(=O)O)CC[C@]3(C(=O)O)C(=CCC4[C@@]5(C)CC[C@H](O[C@@H]6O[C@@H](C)[C@H](O[C@@H]7O[C@H](CO)[C@@H](O)[C@H](O)[C@H]7O)[C@@H](O)[C@H]6O)C(C)(C)C5CC[C@]43C)C2[C@H]1C (some centres undefined),-10.2% [at 25.6 µM]
17,COc1ccc2c3c1O[C@H]1C[C@@H](O)C=C[C@@]31CCN(C)C2,-3.31%
18,CC1(C)CC[C@]2(C(=O)O)CC[C@]3(C)C(=CCC4[C@@]5(C)C[C@H](O)[C@H](O[C@@H]6OC[C@H](O)[C@H](O)[C@H]6O)[C@@](C)(CO)C5CC[C@]43C)[C@@H]2C1 (some centres undefined),21.8% [at 25.6 µM]
19,OC[C@H]1O[C@@H](OCCc2ccc(O)cc2)[C@H](O)[C@@H](O)[C@@H]1O,-15.3%
20,COc1cc(C[C@H]2COC(=O)[C@@H]2Cc2ccc(O)c(OC)c2)ccc1O,8.34%
21,COC(=O)C1=C[C@@H](O)[C@@H](O)[C@H](O[C@@H]2O[C@H](COC(=O)/C=C/c3ccccc3)[C@@H](O)[C@H](O)[C@H]2O)C1,-8.1% [at 25.6 µM]
22,COc1ccc(/C=C/C(=O)O[C@H]2[C@@H]3C=CO[C@@H](O[C@@H]4O[C@H](CO)[C@@H](O)[C@H](O)[C@H]4O)[C@@H]3[C@@]3(CO)O[C@@H]23)cc1O,9.02% [at 25.6 µM]
23,CC1=CC2(O)/C=C/C(C)(O)CC(O)/C=C/C(=O)OC23C(=O)NC(CC(C)C)C3C1C (centres undefined),12.6% [at 25.6 µM]
24,C=C1C[C@]23C[C@H]1CC[C@H]2[C@]1(C)CCC[C@@]2(CO)C(=O)O[C@H]([C@H]21)[C@@H]3O,1.69%
25,CCC[C@@H]1C[C@@H](C(=O)N[C@@H]([C@H]2O[C@H](SC)[C@H](O)[C@@H](O)[C@@H]2O)[C@@H](C)O)N(C)C1,-2.67%
26,COC(=O)C[C@@H]1C(C(=O)O)=CO[C@@H](O[C@@H]2O[C@H](CO)[C@@H](O)[C@H](O)[C@H]2O)/C1=C\COC(=O)/C=C\c1ccccc1,-0.314% [at 25.6 µM]
27,C=C1C(O[C@@H]2O[C@H](CO)[C@@H](O)[C@H](O)[C@@H]2O)CC2C(C)(C)C(O)CCC2(C)C1CC/C(C)=C\CO (some centres undefined),15.7% [at 25.6 µM]
28,CCC(CC)n1ccc2c(C(=O)NCc3c(C)cc(C)[nH]c3=O)cc(C#N)cc21,-5.95%
29,CCOC(=O)[C@H]1O[C@@H]1C(=O)N[C@@H](CC(C)C)C(=O)NCCC(C)C,-1.7%
